# Source: PubChem BioAssay (National Center for Advancing Translational Sciences (NCATS))
# D2 antagonist = antagonizes the human D2 dopamine receptor | P14416 | HEK293 TREx D2 cells, calcium flux, dopamine EC80 | inhibition, % at 10 µM | hit rate 2% among 340,000; in the data active means inhibition above about 30%; inactive means below that, where a call was filed; further: 0% is about no effect
#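 Calcium mobilization kinetics were recorded at 1 s intervals in tetracycline-induced HEK293 T-REx D2 cells, first for 180 s after compound addition and then 180 s after EC80 dopamine.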
# D2 PAM-1 = D2 dopamine receptor (human) potentiation | potentiation, % at 10 µM | HEK293 T-REx D2, calcium flux, EC20 dopamine potentiation | hit rate 0.34% among 340,000 | AID 485347 | P14416;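 active means potentiation over 3 SD above the plate norm, cut at about 30% in these data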; further: 0% is about no effect
#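 Primary screen. Calcium kinetics in induced HEK293 T-REx D2 cells: compound pre-addition 180 s, EC20 dopamine, 180 s more.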
# D2 ag-1 = agonists of human D2 dopamine receptor (beta-arrestin); activation, % (concentration not given with the values); hit rate 0.084% among 360,000; P14416; DiscoveRx PathHunter D2 beta-arrestin, luminescence, 90 min; 100% = 57 uM dopamine signal; AID 624465; in the data active means activation above about 40%; inconclusive means between about 15% and that limit
#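 Agonist mode: compounds alone added to overnight-plated D2 PathHunter cells for 90 min at 37 C, with 57 uM final dopamine (EC100) defining full response. Beta-arrestin recruitment detected by chemiluminescent reagent, read after 1 h at ambient temperature.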
# D2 ag-2 = agonists of human D2 dopamine receptor; activation, % at 2 µM; HEK293 T-REx D2 cells, calcium flux agonist mode; P14416; hit rate 0.53% among 340,000;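 active means activation over 3 SD above normal in the single-dose calcium agonist read, cut at about 30% in these data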; further: 0% is about no effect
#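 Tetracycline-induced HEK293 Trex cells with D2 receptor force-coupled to calcium signaling, plated overnight at 30 C and loaded with no-wash calcium dye. Calcium flux read kinetically for 180 s after compound addition; responses flag agonists.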
# D2 PAM-2 = potentiates the human D2 dopamine receptor allosterically; DiscoveRx D2 beta-arrestin cells, luminescence, 90 min; 100% = 57 uM dopamine signal; potentiation, % (test concentration not listed); hit rate 0.23% among 360,000; P14416; in the data active means potentiation above about 50%; inconclusive means mostly about 30% to 49%
#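 PathHunter D2 cells, attached overnight at 37 deg C, received compound in DMSO plus dopamine at EC20 (50 nM final) for 90 min at 37 deg C. Beta-arrestin recruitment was read as luminescence after 1 h with detection reagent at ambient temperature.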
# D3 ag = activates human D3 dopamine receptor beta-arrestin recruitment. DiscoveRx D3 beta-arrestin cells, luminescence, 90 min. Potency, µM (highest dose often 76.9 µM), inactives show top-dose activation, hits mostly activators. AID 720506. hit rate 4% among 2,300. shares compounds with D2 ag-2;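 further: potency means the concentration at half of the fitted maximal effect; 100% = dopamine control response; nearly all actives have a fitted effect of over 70% in size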
# Target sequence (P35462 whole entry, looked up): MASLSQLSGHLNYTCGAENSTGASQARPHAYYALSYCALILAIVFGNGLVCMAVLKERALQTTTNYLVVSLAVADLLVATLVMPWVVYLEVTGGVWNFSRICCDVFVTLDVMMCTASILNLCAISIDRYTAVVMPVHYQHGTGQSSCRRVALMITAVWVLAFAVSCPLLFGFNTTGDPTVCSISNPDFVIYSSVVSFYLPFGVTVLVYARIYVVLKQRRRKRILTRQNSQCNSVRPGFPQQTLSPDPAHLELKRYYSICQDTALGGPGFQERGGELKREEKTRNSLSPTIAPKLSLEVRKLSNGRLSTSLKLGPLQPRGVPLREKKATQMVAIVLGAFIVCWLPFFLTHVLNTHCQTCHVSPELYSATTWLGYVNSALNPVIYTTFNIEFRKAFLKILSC
# D2 ag-3 = D2 receptor agonism, beta-arrestin counterscreen; hit rate 5.9% among 2,300; shares compounds with D2 ag-2; Potency, µM (top dose mostly 76.9 µM), for the others: at the highest dose activation, most hits filed as activators; DiscoveRx PathHunter D2 beta-arrestin, luminescence, 90 min; response scale: percent relative to full dopamine signal; further: potency means the concentration at half of the fitted maximal effect; % of control where 0% means no effect; nearly all actives have a fitted effect of over 70% in size
# * = called active by the depositor; ? = inconclusive; . = no result shown. Only some compounds are listed: those with a hit (about 2.4% of all), similar ones and a draw of the others. Unless noted, the call rests on the fitted dose curve; in most records, active means well fitted activation curve with a large enough effect; inconclusive means small, poorly fitted or top-dose-only effect; inactive means flat fitted curve, though single readings scatter.
SMILES,D2 antagonist,D2 PAM-1,D2 ag-1,D2 ag-2,D2 PAM-2,D3 ag,D2 ag-3
O=C(Nc1ccn(CC(=O)N2CCN(c3ccccn3)CC2)c(=O)n1)OCc1ccccc1,-2.8,8.0,-2.4,0.1,2.2,-2.5%,0.4%
O=C(CN1C(=O)C2CCCCN2c2ccc(C(=O)N3CCCC3)cc21)NCc1ccc(F)cc1 (stereo not given),.,-10.4,.,-0.5,.,.,.
O=[N+]([O-])c1ccc(CN2CCN(c3ccccc3)CC2)o1,-16.2,-8.0,4.1,-0.5,2.6,3.8%,1.9%
CSc1nc2ccc(NC(=O)c3ccc(=O)[nH]c3)cc2s1,-4.4,-16.6,5.2,49.4*,-5.8,-7.3%,0.9%
CN(CCCNC(=O)C1CCC(=O)N1Cc1ccccc1Cl)c1ccccc1 (stereo not given),10.0,-5.0,0.2,-0.3,-4.6,.,.
Clc1ccc(-n2ncc3c(NCc4ccco4)ncnc32)cc1,-21.8,-9.0,1.2,-2.2,6.4,3.6%,2.7%
COc1ccc(CNS(=O)(=O)c2cc(C(=O)Nc3cc(Cl)cc(Cl)c3)ccc2F)cc1,.,5.4,.,0.9,.,.,.
Cc1ccc(CN2CCN(C(=O)CC(C)C)CC2)cc1,.,.,8.9,.,6.6,1.7%,9.9%
Cc1cccc(Nc2nc(N3CCOCC3)nc(N3CCOCC3)n2)c1,7.1,5.1,-1.7,0.4,-8.2,.,.
COc1ccc(-c2c(C#Cc3ccsc3)c3cc(-c4ccc(OC)c(F)c4)ccc3n2C)cc1,1.5,3.6,-4.0,0.7,-7.9,-1.8%,-4.0%
O=C(Nc1ccc(O)cc1)c1ccccc1OCc1ccccc1,-0.2,13.9,2.1,0.6,0.1,.,.
COC(=O)c1cccc(-n2c(CCC(=O)O)ccc2-c2ccc(OC)cc2)c1,.,6.9,.,0.0,.,.,.
O=C(c1ccc(Cl)cc1)N1CCN(CCOc2ccccc2)CC1,76.4*,-22.3,?,74.3*,-1.8,0.1µM*,25.1µM*
COc1ccc(-c2nc(CN3CCN(C(=O)c4ccco4)CC3)c(C)o2)c(OC)c1C,92.2*,-24.2,45.8*,102.4*,?,?,?
CN(C(=O)c1ccccc1C(=O)OCC(=O)c1ccc(F)cc1)c1ccccc1,23.2,-8.2,-3.1,0.0,-8.0,-4.4%,0.4%
NCC(O)(c1ccc(Cl)cc1)c1ccc(Cl)cc1,20.1,-5.4,1.5,25.9,-7.4,5.6%,2.2%
COc1cc(C(C)=O)ccc1OCC(O)CN1CCN(c2ccc(C)cc2C)CC1 (stereo not given),4.0,-20.4,-2.5,-1.8,-13.7,.,.
CC(C)(C)NC(=O)c1cc2c(ccc3ccccc32)oc1=O,.,.,12.4,.,0.5,?,9.4%
CC(CCN1CCN(c2ccccn2)CC1)c1ccccc1 (stereo not given),62.7*,-19.3,?,73.7*,4.4,?,?
CSc1nc2ccc(NC(=O)c3ccc(=O)n(C)n3)cc2s1,20.4,-13.5,1.4,16.6,-9.1,22.2%,11.8%
Cc1cc(C(C)(C)C)cc(S(=O)(=O)NCCc2ccncc2)c1C,1.5,4.2,1.5,1.7,1.9,-2.1%,0.4%
Cc1cc(OCC(O)CN2CCN(c3ccccn3)CC2)cc(C)c1Cl (stereo not given),43.2*,-16.7,?,46.1*,5.1,6.31µM*,?
O=C1C2=C(Nc3ccccc3SC2c2ccccc2C(F)(F)F)c2ccccc21 (stereo not given),.,-3.0,.,0.8,.,.,.
Cn1c(CCN2CCN(c3ccccn3)CC2)nc2cc(NC(=O)COc3ccccc3)ccc21,47.0*,0.9,5.6,-0.8,2.1,?,?
C=CCNC(=O)c1oc2ccc(S(=O)(=O)N3CCCCC3)cc2c1C,-4.9,-1.3,-1.2,0.4,-4.6,.,.
SMILES,D2 antagonist,D2 PAM-1,D2 ag-1,D2 ag-2,D2 PAM-2,D3 ag,D2 ag-3
COc1ccc(C)c2sc(N(Cc3cccnc3)C(=O)CCc3ccccc3)nc12,.,12.5,.,.,.,.,.
Cc1nc2ccccc2c2oc(C(=O)NCCCN3CC(C)CC(C)C3)cc12 (stereo not given),-9.1,-5.2,-0.4,2.2,-31.2,.,.
O=C(C1CCCN(Cc2cccnc2)C1)N1CCCCC1 (stereo not given),10.7,-1.7,3.5,0.1,-4.6,-2.2%,-2.1%
COCCNC(=O)C1(C)CCCN(CCSc2ccccc2)C1 (stereo not given),.,.,5.3,.,-1.9,.,.
CC1CCCC(NC(=O)C2COc3ccccc3O2)C1C (stereo not given),-13.8,6.1,-1.4,-0.6,-19.0,-3.5%,-2.6%
COc1ccccc1N1CCN(CCCCOc2ccc(C)cc2C)CC1,81.7*,-28.9,9.5,61.7*,0.2,2.7%,7.0%
C/C=C(\C)CN1CCN(c2ccccc2F)CC1,65.4*,-11.0,10.7,38.0*,-8.7,2.7%,19.1%
CCC(C(=O)Nc1cc(-c2cn3cccnc3n2)ccc1C)c1ccccc1 (stereo not given),.,-5.5,.,.,.,.,.
O=C(NC1(Cc2ccccc2)CCN(CCc2cccs2)C1=O)c1ccccc1 (stereo not given),-0.3,9.6,4.3,-0.4,-4.1,-11.3%,-3.6%
O=S(=O)(NC1CCN(S(=O)(=O)c2c(F)cccc2F)C1)c1ccc2c(c1)OCCO2 (stereo not given),-9.3,-1.9,.,0.0,.,13.3%,9.7%
CCS(=O)(=O)N1CCN(C(C)CCc2ccccc2)CC1 (stereo not given),27.9,-20.7,13.1,61.0*,2.7,?,?
Cc1occc1-c1nnc(SCC(=O)Nc2nc3ccccc3s2)o1,-19.3,-22.0,5.6,45.4*,-2.3,-3.6%,-2.0%
COc1ccccc1C(=O)NC(CCSC)C(=O)OCC(=O)N1CCCC1=O (stereo not given),-21.3,-8.3,-1.9,-0.7,-4.6,-3.1%,-0.6%
C=CCNCc1cc(=O)n2c(-c3ccccc3)csc2n1,29.7,-14.7,8.8,47.1*,-1.8,-1.3%,16.5%
O=C(Nc1ccc(Cl)c(C(F)(F)F)c1)C(Cc1ccccc1)NS(=O)(=O)c1ccc(Br)s1 (stereo not given),.,1.4,.,0.8,.,.,.
Cc1nn2c(-c3cccc(NC(=O)c4ccccc4)c3)nnc2c2ccccc12,.,-6.8,.,7.4,.,.,.
Nc1nonc1-c1nc2ccccc2n1CC(=O)Nc1ccc(F)cc1,.,8.5,.,5.0,.,.,.
Cc1ccc(C(=O)CCC(=O)NNC(=O)c2ccccc2O)cc1,9.9,10.2,-2.4,0.5,-1.0,-5.1%,-2.4%
CCN1CCN(c2ncnc3scc(-c4ccc(OC)cc4)c23)CC1,-12.8,-1.1,78.1*,40.6*,5.4,-0.1%,39.8µM*
CCOC(=O)N1CCC(N2CCN(Cc3ccccc3)C(CCO)C2)CC1 (stereo not given),76.2*,-13.0,?,78.4*,-2.2,-0.4%,?
Clc1ccc(-c2cn3c(n2)SCC3)cc1,-12.5,-7.8,-5.2,0.5,-5.0,.,.
